Assay results: PubChem BioAssay (EPA / NIEHS)
Activity calls are given as the source filed them. The calls were made as follows: active = hit-call score of the fitted dose curve at least 0.9, where 1 is the maximum; inactive = score below 0.9.

Each molecule was assayed against Transcriptional activator Myb (Homo sapiens) (UniProt P10242) (assay: ATG_Myb_CIS: Attagene CIS-FACTORIAL HepG2 Assay for human Myeloblastosis (Myb) Proto-Oncogene Transcription Factor (AID 2282986)). Settings: HepG2 Attagene CIS-FACTORIAL Myb reporter transcription; actives raise or lower the signal.
Transcriptional activator Myb (Homo sapiens), sequence (P10242 whole entry, looked up): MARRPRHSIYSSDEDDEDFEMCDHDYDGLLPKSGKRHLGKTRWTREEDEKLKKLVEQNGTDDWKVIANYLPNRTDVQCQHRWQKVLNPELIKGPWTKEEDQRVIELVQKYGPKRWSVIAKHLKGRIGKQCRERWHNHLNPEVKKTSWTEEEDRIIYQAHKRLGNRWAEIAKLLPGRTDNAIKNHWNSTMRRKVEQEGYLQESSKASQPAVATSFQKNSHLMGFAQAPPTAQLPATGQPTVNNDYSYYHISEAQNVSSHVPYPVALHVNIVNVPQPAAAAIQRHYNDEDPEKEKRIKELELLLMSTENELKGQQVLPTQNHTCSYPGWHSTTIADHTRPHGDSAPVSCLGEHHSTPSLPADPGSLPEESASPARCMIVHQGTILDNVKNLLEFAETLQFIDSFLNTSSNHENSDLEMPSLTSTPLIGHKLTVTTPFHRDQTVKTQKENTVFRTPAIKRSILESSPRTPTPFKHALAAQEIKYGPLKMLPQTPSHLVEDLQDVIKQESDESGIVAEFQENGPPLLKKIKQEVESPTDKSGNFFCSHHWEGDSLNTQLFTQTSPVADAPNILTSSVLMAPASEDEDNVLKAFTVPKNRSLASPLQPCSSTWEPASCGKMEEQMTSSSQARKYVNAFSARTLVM
Procedure, shortened: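 Reporter transcript levels, quantified by fluorescent RT-PCR and capillary electrophoresis, serve as the read-out. Transfected HepG2 cells carrying cis-promoter reporter units are dosed for 24 hours, and curves are fitted bidirectionally against DMSO controls.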
`O=S(=O)(O)c1ccc2ccccc2c1` was tested, and the outcome was “inactive”. With `Nc1ccc([N+](=O)[O-])cc1O` the outcome was “inactive”. `C=C(C)C(=O)OCCC(F)(F)C(F)(F)C(F)(F)C(F)(F)C(F)(C(F)(F)F)C(F)(F)F` was tested, and the outcome was “inactive”. For `CCN(CC)c1ccc2c(C)cc(=O)oc2c1`, the outcome was “inactive”. For `CC(C)OC(=O)c1ccccc1C(=O)OC(C)C`, the outcome was “inactive”. With `CS(C)(=O)=O` the outcome was “inactive”. For `CC(C)(C)c1ccc(OC2CCCCC2O)cc1` (stereo not given), the outcome was “inactive”. In the case of `C=CC(F)(F)C(F)(F)C(F)(F)C(F)(F)C(F)(F)C(F)(F)C(F)(F)C(F)(F)C=C`, the outcome is reported as “inactive”. For `COC(=O)C1CCC(C(=O)OC)CC1` (stereo not given), the outcome was “inactive”. `FC(F)(F)C(F)(F)C(F)(F)C(F)(F)C(F)(F)C(F)(F)C(F)(F)I` was tested, and the outcome was “inactive”. `C=CC/C=C/C/C=C/C/C=C/C` was tested, and the outcome was “inactive”. For `CCC(=O)OCCc1ccccc1`, the outcome was “inactive”. With `C1COCCN1` the outcome was “inactive”. For `C(=C(c1ccccc1)c1ccccc1)c1ccccc1`, the outcome was “inactive”. With `CCc1ccc(C(c2ccc(CC)cc2)C(Cl)Cl)cc1` the outcome was “inactive”. `FC(F)(F)C(F)(F)C(F)(F)C(F)(F)C(F)(F)C(F)(F)CC1CO1` (stereo not given) was tested, and the outcome was “inactive”. With `COC(=O)CCC(F)(F)C(F)(F)C(F)(F)C(F)(F)F` the outcome was “inactive”. For `C=CC(=O)OCC(F)(F)C(F)(F)C(F)(F)C(F)(F)COC(=O)C=C`, the outcome was “inactive”. In the case of `O=P(O)(O)OCCC(F)(F)C(F)(F)C(F)(F)C(F)(F)C(F)(F)C(F)(F)F`, the outcome is reported as “inactive”. `FC(F)(Br)C(F)(F)C(F)(F)C(F)(F)C(F)(F)C(F)(F)Br` was tested, and the outcome was “inactive”. In the case of `CCCCOCCOCCOC(=O)CCCCC(=O)OCCOCCOCCCC`, the outcome is reported as “inactive”. With `Cc1cccc(N(C)C)c1` the outcome was “inactive”. In the case of `N=C(N)C(F)(F)C(F)(F)C(F)(F)C(F)(F)C(F)(F)C(F)(F)C(F)(F)F`, the outcome is reported as “inactive”. In the case of `CCCCCCCCC(F)(F)C(F)(F)C(F)(F)C(F)(F)C(F)(F)C(F)(F)F`, the outcome is reported as “inactive”. For `Nc1cc(Cl)c(N)c(Cl)c1`, the outcome was “inactive”. `CCCCCCC(C)OC(=O)CCCCC(=O)OC(C)CCCCCC` (stereo not given) was tested, and the outcome was “inactive”. `O=C(C=Cc1ccccc1)OCC=Cc1ccccc1` was tested, and the outcome was “inactive”. With `FC(F)(F)C(F)(F)C(F)(F)C(F)(F)C(F)(F)C(F)(F)C(F)(F)C(F)(F)CCS` the outcome was “inactive”. `O=C(CC(=O)C(F)(F)C(F)(F)F)C(F)(F)F` was tested, and the outcome was “inactive”. In the case of `FC(F)(F)C(F)(F)C(F)(F)C(F)(F)C(F)(F)CCI`, the outcome is reported as “inactive”. `CNC(=S)NC` was tested, and the outcome was “inactive”. `C=CC(=O)OCC(F)(F)C(F)(F)C(F)(F)C(F)(F)C(F)(F)C(F)(F)C(F)(F)F` was tested, and the outcome was “inactive”. With `CCCCCCOC(=O)c1ccccc1` the outcome was “inactive”. `CCCCNc1ccccc1` was tested, and the outcome was “inactive”. `CO[Si](OC)(c1ccccc1)c1ccccc1` was tested, and the outcome was “inactive”.
